# Measured values as given in paper PMC7862700, “An all-to-all approach to the identification of sequence-specific readers for epigenetic DNA modifications on cytosine”.
# Assays:
# Test in all cases: DAPPL (digital affinity profiling via proximity ligation, sequencing); 10 mM Tris-HCl pH 7.5, 50 mM NaCl, 1 mM DTT, 4% glycerol, room temperature, 30 min; GST-TFs on glutathione beads, 16-mer random dsDNA library, 0.1% formaldehyde crosslink after washing; high values mean tight binding
# Details in all cases: protein: recombinant; tags: N-terminal GST; dsDNA, one strand shown
# [1] = target: T1, FLI1 (Homo sapiens, UniProt Q01543 1-452)
# T1 sequence: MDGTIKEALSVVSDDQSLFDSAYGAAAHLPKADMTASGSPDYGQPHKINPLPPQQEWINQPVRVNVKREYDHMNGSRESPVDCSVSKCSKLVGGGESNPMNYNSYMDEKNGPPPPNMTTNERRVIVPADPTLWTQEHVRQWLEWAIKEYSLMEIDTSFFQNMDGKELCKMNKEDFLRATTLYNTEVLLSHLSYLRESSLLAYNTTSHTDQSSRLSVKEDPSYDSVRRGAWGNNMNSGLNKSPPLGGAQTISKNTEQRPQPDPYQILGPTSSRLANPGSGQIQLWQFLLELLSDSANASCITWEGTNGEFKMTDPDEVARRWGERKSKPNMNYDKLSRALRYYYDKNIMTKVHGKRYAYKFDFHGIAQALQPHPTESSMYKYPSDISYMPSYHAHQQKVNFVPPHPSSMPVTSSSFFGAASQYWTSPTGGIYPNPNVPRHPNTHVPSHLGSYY
# In short: (§1)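 Pools were built from human transcription factors expressed in yeast as GST fusions, captured on glutathione beads and DNA-barcoded, along with a tag-only sample. Incubation with 200 nmole of a 16-mer random double-stranded DNA library lasted 30 min at room temperature in Tris/NaCl/DTT/glycerol buffer, and was followed by washing, 0.1% formaldehyde crosslinking, proximity ligation, PCR amplification and Illumina NextSeq500 sequencing. Binding signal is the quotient of each hexamer's read frequency for a factor and its frequency for the tag-only sample.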
# [2] = target: T2, ELK1 (Homo sapiens, UniProt P19419 1-428)
# T2 sequence: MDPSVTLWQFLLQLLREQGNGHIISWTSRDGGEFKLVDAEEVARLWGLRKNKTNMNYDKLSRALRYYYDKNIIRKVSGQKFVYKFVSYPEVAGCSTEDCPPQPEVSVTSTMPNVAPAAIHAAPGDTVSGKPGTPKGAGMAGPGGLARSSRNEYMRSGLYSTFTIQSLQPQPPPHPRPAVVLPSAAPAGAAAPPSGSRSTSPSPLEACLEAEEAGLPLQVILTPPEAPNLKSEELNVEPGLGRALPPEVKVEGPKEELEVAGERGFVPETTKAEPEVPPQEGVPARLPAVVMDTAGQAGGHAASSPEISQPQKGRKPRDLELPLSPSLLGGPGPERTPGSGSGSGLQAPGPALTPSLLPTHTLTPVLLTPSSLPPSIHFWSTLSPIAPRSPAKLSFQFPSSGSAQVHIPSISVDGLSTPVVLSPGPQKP
# In short: as §1
# [3] = target: T3, GABPA (Homo sapiens, UniProt Q06546 1-454)
# T3 sequence: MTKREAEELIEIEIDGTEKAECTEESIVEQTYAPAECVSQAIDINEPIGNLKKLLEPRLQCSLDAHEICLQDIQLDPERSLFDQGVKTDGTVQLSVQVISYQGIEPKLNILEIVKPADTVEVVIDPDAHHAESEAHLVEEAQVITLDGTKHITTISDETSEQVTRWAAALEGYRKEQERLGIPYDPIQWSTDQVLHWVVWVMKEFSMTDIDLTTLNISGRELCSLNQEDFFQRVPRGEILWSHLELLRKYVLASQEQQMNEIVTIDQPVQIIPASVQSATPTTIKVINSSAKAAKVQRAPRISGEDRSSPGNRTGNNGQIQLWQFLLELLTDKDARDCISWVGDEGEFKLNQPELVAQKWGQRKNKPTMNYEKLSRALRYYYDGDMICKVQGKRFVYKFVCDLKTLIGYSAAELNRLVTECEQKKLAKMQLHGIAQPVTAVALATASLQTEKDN
# In short: as §1
# [4] = target: T4, ERG (Homo sapiens, UniProt P11308 1-479)
# T4 sequence: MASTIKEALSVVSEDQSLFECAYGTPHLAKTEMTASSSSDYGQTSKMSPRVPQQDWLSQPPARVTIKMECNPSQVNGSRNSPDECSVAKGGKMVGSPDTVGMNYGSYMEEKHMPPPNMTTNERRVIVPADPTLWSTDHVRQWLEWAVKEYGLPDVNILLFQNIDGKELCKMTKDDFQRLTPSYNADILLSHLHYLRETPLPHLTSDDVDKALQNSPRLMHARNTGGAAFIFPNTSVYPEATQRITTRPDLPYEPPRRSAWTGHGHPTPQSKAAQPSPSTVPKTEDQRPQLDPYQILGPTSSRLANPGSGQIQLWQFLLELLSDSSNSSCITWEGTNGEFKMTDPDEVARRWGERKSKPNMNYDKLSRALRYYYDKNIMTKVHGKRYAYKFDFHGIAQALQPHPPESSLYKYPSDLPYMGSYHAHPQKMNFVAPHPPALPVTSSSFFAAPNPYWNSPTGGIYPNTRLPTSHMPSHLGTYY
# In short: as §1
# [5] = target: ELF1 (Homo sapiens, UniProt P32519 1-619)
# In short: as §1
# [6] = target: T5, EHF (Homo sapiens, UniProt Q9NZC4 1-300)
# T5 sequence: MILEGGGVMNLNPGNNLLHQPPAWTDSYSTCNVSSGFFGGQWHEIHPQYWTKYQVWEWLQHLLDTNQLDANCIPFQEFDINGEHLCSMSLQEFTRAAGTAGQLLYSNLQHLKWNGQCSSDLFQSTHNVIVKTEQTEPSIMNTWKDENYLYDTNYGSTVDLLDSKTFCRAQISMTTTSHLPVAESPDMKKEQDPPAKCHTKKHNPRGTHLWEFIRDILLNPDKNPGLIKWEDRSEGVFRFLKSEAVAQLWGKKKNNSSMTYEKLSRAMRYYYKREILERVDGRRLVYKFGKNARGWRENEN
# In short: as §1
# [7] = target: SPI1 (Homo sapiens, UniProt P17947 1-270)
# In short: as §1
# [8] = target: SPIB (Homo sapiens, UniProt Q01892 1-262)
# In short: as §1
# [9] = target: T6, ELK3 (Homo sapiens, UniProt P41970 1-407)
# T6 sequence: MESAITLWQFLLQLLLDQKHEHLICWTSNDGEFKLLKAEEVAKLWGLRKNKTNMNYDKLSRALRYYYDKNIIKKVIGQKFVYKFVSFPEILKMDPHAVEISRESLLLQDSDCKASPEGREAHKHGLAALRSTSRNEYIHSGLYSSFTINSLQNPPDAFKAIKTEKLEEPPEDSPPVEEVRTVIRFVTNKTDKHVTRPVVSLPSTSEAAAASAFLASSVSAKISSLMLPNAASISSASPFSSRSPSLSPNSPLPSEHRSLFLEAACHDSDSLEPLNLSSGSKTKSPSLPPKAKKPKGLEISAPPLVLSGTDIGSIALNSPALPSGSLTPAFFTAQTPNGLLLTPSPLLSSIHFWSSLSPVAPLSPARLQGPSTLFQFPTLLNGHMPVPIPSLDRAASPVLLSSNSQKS
# In short: as §1
# [10] = target: T7, FEV (Homo sapiens, UniProt Q99581 1-238)
# T7 sequence: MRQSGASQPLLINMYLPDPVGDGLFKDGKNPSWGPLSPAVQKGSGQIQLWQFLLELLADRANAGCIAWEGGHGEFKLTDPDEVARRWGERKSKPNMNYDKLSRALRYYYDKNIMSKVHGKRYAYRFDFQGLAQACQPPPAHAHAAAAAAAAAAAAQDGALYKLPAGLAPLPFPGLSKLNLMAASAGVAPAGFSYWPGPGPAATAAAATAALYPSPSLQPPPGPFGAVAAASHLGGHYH
# In short: as §1
# [11] = target: ETV5 (Homo sapiens, UniProt P41161 1-510)
# In short: as §1
# [12] = target: T8, SPIC (Homo sapiens, UniProt Q8N5J4 1-248)
# T8 sequence: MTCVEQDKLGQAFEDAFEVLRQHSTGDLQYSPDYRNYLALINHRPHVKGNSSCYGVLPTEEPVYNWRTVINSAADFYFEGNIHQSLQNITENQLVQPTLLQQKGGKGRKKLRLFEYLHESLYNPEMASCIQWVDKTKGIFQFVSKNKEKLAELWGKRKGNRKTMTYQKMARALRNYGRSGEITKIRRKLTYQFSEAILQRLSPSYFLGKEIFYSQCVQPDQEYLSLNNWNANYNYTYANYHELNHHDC
# In short: as §1
# [13] = target: ELF4 (Homo sapiens, UniProt Q99607 1-663)
# In short: as §1
# [14] = target: T9, ELK4 (Homo sapiens, UniProt P28324-2 1-405)
# T9 sequence: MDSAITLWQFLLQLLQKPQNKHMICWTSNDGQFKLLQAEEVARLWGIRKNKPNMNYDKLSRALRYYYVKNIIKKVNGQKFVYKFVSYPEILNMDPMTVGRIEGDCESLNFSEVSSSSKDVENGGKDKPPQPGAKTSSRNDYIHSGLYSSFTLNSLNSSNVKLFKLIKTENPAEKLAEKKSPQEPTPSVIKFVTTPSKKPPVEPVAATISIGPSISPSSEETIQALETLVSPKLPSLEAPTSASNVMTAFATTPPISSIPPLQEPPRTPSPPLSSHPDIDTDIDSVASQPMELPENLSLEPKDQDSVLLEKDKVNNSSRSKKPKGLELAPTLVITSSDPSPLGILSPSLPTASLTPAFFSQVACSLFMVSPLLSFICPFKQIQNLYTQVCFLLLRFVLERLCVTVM
# In short: as §1
# [15] = target: T10, ETV2 (Homo sapiens, UniProt O00321 1-342)
# T10 sequence: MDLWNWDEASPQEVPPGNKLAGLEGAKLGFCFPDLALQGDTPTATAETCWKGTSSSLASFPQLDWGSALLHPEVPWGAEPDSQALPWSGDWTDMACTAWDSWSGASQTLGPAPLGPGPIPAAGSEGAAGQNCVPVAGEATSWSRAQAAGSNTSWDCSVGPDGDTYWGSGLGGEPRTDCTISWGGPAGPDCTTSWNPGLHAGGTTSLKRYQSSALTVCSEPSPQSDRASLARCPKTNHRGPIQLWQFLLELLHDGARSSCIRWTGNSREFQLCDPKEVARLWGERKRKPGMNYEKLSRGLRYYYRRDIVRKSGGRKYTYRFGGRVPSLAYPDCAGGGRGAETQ
# In short: as §1
# [16] = target: T11, ELF3 (Homo sapiens, UniProt P78545 1-371)
# T11 sequence: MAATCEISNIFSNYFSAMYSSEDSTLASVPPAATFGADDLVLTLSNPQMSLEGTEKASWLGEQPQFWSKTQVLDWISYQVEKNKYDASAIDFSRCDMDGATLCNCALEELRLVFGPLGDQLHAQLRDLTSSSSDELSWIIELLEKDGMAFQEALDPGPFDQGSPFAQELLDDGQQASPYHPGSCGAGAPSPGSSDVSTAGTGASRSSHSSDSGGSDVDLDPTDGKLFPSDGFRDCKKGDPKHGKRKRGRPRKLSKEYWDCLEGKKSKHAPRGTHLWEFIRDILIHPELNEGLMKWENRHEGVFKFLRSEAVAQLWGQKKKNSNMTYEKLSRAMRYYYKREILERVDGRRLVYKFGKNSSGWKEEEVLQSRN
# In short: as §1
# [17] = target: ETV1 (Homo sapiens, UniProt P50549 1-477)
# In short: as §1
# ELF4, sequence (Q99607 whole entry): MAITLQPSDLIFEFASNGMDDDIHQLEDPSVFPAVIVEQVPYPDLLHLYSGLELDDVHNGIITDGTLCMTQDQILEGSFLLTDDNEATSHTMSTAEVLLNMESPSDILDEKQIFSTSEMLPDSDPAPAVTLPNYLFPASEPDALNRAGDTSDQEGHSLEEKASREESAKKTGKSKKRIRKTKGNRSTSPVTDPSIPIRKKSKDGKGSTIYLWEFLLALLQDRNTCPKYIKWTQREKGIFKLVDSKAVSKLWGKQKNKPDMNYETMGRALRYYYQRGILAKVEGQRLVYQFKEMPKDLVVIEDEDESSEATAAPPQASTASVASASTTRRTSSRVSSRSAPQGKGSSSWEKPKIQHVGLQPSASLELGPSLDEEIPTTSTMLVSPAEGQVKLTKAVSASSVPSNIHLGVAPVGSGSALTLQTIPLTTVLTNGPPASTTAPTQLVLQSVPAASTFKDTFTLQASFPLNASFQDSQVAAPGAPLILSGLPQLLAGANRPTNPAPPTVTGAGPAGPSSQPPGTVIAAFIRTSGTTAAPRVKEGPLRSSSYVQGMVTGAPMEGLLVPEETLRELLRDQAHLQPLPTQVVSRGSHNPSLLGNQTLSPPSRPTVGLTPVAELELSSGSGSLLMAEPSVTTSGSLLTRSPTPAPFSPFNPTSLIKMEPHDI
# ELF1, sequence (P32519 whole entry): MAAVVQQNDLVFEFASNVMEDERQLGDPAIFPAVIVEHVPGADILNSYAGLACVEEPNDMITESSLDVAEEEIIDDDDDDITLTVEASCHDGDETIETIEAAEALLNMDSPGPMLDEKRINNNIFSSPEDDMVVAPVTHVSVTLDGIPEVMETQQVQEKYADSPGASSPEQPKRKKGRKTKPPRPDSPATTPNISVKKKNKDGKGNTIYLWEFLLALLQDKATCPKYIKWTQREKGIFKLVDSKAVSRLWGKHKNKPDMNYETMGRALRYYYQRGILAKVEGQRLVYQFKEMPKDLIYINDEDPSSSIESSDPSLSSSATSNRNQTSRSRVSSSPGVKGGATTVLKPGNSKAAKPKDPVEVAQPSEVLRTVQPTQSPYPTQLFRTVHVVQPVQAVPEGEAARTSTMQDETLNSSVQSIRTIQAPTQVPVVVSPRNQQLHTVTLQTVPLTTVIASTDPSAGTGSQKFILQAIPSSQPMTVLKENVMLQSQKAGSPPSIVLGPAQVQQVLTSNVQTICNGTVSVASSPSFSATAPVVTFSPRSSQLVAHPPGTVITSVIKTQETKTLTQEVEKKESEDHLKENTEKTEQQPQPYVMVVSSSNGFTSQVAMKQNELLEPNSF
# SPIB, sequence (Q01892 whole entry): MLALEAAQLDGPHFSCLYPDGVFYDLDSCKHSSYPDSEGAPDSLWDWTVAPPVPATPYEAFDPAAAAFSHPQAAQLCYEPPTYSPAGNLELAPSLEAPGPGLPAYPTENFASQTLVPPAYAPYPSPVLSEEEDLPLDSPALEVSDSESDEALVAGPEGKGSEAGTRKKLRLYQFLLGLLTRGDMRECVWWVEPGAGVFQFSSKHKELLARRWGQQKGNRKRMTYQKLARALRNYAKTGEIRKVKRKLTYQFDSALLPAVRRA
# ETV1, sequence (P50549 whole entry): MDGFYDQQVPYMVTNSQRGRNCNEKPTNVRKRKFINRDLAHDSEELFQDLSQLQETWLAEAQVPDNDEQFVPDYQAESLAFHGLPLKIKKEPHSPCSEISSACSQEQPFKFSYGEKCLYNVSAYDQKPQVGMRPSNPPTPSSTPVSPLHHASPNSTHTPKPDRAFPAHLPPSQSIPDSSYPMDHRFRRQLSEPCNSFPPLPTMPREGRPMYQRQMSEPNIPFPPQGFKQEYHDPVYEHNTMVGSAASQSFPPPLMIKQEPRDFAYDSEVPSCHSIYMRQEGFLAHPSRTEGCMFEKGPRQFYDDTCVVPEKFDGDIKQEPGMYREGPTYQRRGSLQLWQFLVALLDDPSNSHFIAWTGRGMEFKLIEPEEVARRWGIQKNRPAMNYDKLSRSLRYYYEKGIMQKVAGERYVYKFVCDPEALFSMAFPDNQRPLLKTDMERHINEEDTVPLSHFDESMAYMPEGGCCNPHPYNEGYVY
# ETV5, sequence (P41161 whole entry): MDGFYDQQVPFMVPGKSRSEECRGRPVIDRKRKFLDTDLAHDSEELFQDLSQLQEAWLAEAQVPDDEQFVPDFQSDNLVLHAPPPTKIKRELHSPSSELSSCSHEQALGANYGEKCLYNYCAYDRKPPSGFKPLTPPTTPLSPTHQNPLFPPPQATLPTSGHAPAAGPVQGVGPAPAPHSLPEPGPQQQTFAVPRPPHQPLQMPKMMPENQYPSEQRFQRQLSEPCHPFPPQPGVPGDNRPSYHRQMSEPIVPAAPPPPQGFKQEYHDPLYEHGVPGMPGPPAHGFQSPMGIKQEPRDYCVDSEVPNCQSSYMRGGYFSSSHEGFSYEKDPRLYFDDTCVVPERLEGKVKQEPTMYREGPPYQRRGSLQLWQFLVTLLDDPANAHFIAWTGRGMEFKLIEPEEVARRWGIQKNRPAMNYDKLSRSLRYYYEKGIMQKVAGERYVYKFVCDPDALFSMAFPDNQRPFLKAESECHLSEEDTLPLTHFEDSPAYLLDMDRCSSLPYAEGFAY
Sequence,binding signal [1],binding signal [2],binding signal [3],binding signal [4],binding signal [5],binding signal [6],binding signal [7],binding signal [8],binding signal [9],binding signal [10],binding signal [11],binding signal [12],binding signal [13],binding signal [14],binding signal [15],binding signal [16],binding signal [17]
CCAACG,"1.12 fold enrichment (6-mer frequency, TF over GST control)","1.15 fold enrichment (6-mer frequency, TF over GST control)","1.09 fold enrichment (6-mer frequency, TF over GST control)","1.17 fold enrichment (6-mer frequency, TF over GST control)","1.2 fold enrichment (6-mer frequency, TF over GST control)","1.11 fold enrichment (6-mer frequency, TF over GST control)","1.15 fold enrichment (6-mer frequency, TF over GST control)","1.07 fold enrichment (6-mer frequency, TF over GST control)","1 fold enrichment (6-mer frequency, TF over GST control)","1.14 fold enrichment (6-mer frequency, TF over GST control)","1.06 fold enrichment (6-mer frequency, TF over GST control)","1.11 fold enrichment (6-mer frequency, TF over GST control)","1.21 fold enrichment (6-mer frequency, TF over GST control)","1.12 fold enrichment (6-mer frequency, TF over GST control)","1.14 fold enrichment (6-mer frequency, TF over GST control)","1.17 fold enrichment (6-mer frequency, TF over GST control)","1.11 fold enrichment (6-mer frequency, TF over GST control)"
ACGCTG,"1.14 fold enrichment (6-mer frequency, TF over GST control)","1.19 fold enrichment (6-mer frequency, TF over GST control)","1.23 fold enrichment (6-mer frequency, TF over GST control)","1.18 fold enrichment (6-mer frequency, TF over GST control)","1.19 fold enrichment (6-mer frequency, TF over GST control)","1.23 fold enrichment (6-mer frequency, TF over GST control)","1.11 fold enrichment (6-mer frequency, TF over GST control)","1.05 fold enrichment (6-mer frequency, TF over GST control)",,"1.09 fold enrichment (6-mer frequency, TF over GST control)","1.08 fold enrichment (6-mer frequency, TF over GST control)","1.15 fold enrichment (6-mer frequency, TF over GST control)","1.17 fold enrichment (6-mer frequency, TF over GST control)","1.21 fold enrichment (6-mer frequency, TF over GST control)","1.05 fold enrichment (6-mer frequency, TF over GST control)","1.05 fold enrichment (6-mer frequency, TF over GST control)","1.12 fold enrichment (6-mer frequency, TF over GST control)"
